RORg inh: blocks mouse ROR gamma transcriptional activity; 310,000 tested, 5.4% active; P51450; Potency, µM (top dose mostly 53.6 µM), actives largely listed as inhibitors; Drosophila S2 Gal4-RORgamma UAS-luciferase reporter, 20 h; AID 2551; further: nearly all actives have a fitted effect of over 60% in size
Target sequence (P51450 whole entry, looked up, the tested form may be a part): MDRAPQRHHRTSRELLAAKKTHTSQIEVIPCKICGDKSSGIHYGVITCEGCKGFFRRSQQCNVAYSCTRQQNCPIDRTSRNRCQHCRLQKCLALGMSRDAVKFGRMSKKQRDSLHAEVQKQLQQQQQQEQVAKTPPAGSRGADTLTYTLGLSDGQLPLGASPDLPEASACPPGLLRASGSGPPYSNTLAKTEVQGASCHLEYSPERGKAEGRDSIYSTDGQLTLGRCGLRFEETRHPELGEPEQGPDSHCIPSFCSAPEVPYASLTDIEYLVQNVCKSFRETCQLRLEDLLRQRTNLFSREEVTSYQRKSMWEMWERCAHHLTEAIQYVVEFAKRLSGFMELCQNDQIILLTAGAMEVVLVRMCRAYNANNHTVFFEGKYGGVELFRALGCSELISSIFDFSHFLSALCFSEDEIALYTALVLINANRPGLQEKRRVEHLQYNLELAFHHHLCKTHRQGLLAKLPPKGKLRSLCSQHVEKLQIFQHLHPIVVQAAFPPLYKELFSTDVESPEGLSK
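Using a luciferase readout, inhibitors were identified by reduced reporter activity in Drosophila cells coexpressing a copper-inducible Gal4–ROR gamma fusion and UAS-driven Photinus luciferase, incubated 20 hr after 700 uM copper sulfate.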
SW480 rerep: inducers of DNA re-replication in SW480 colon cancer cells | SW480 DNA re-replication, Hoechst DNA content imaging, 48 h | Potency, µM (series often up to 46.1 µM), actives largely listed as activators | 340,000 tested, 1.8% active; further: nearly all actives have a fitted effect of over 55% in size
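Hoechst fluorescence of nuclei (405 nm excitation, 500-530 nm emission) measured by plate-scanning imager after 48 hr compound exposure at 37 C; re-replication scored as increased number of nuclei with elevated intensity.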
MCF10A rereplic: DNA re-replication induction in MCF 10a cells; AID 624296; MCF 10A DNA re-replication, Hoechst nuclear intensity, 48 h; Potency, µM (top dose mostly 46.1 µM), usual class: activators; 350,000 tested, 2.9% active; further: nearly all actives have a fitted effect of over 50% in size
Gal4-VP16 FLuc: inhibits Gal4-VP16 luciferase reporter, ROR gamma counter-screen; Drosophila S2 Gal4-VP16 UAS-luciferase, luminescence, 20 h; Potency, µM (titrated, usually from 53.6 µM), actives largely listed as inhibitors; 310,000 tested, 3.5% active; AID 2546;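 further: Gal4-VP16 expression switched on by copper sulfate through the metallothionein promoter; nearly all actives have a fitted effect of over 50% in size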
ELG1 DNA repair: ELG1-dependent DNA repair inhibition; HEK293T ELG1-luciferase reporter, luminescence, 16 h; DNA damage induced by 5-fluorouridine; 330,000 tested, 2.3% active; Potency, µM (top dose mostly 46.1 µM), most hits filed as inhibitors; further: nearly all actives have a fitted effect of over 55% in size
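Reporter activity after DNA damage by 5-fluorouridine is monitored. Compound-treated cells incubate 16 hr at 37 °C, then ONE-Glo is added for 30 min before luminescence reading.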
A number is an active result; - = inactive; ? = inconclusive; . = no result shown; [ ] = another dose, or the depositor's remark. The list is not random: actives were taken first. Their share in the collection is about 10%. The call rests on the fitted dose curve; in most records, active means well fitted curve in the direction sought with a large enough effect; inconclusive means small, poorly fitted or top-dose-only effect, or another doubt; inactive means no such curve, though single readings can be large; an effect the other way counts as inactive or inconclusive.

SMILES	RORg inh	SW480 rerep	MCF10A rereplic	Gal4-VP16 FLuc	ELG1 DNA repair
CC1=Nc2cc(C(=O)NCC3CCCO3)ccc2Sc2ccc(Br)cc21 (stereo unspecified)	-	?	18.4µM	-	?
COc1ccc(CN2CCN(C(=O)CCC(=O)Nc3nnc(C4CCCCC4)s3)CC2)cc1F	-	-	?	-	5.8µM
CC(=O)Nc1ccc2nc(NC(=O)COc3ccccc3C)sc2c1	-	-	-	-[10 µM]	-
CC1(C)c2[nH]c3ccccc3c2C[C@@H]2C(=O)N(Cc3ccccc3)C(=O)N21	.	?	23.1µM	.	.
O=C1N/C(=N\N=C\c2cccs2)SC1Cc1cccc(Cl)c1 (stereo unspecified)	0.5µM	?	2.9µM	0.71µM	-
COc1cccc(/C=N/n2c(C)nc3ccccc3c2=O)c1O	3.2µM	?	?	16µM	-
CCCn1nc(NC(=O)c2ccco2)c2cc3ccc(C)cc3nc21	-	13µM	?	-	?
Cc1ccc(NS(=O)(=O)Cc2ccccc2)cc1Cl	-	?	-	-	-
O=C(CCNC(=O)c1ccccc1Cl)NCC1CCCO1 (stereo unspecified)	.	-	-	.	-
S=c1[nH]c2ccccc2n1Cc1ccccc1	?	-	-	7.1µM	-
Cc1ccc(C)c(S(=O)(=O)N2CCN(Cc3ccc(O)c4ncccc34)CC2)c1	2µM	?	?	3.2µM	?
CCC1CCCCN1CCn1c(=S)[nH]c2cc(OC)c(OC)cc2c1=O (stereo unspecified)	10µM	-	-	-	-
COC(=O)N1CCc2c(sc(NC(=O)C3=COCCO3)c2C#N)C1	.	1.5µM	2.1µM	.	?
CCN(CC)c1ccc(/C=c2\sc3nc4ccccc4n3c2=O)c(O)c1	-	15µM	2.6µM	?	?
COc1ccc(C(=O)Nc2ccc(Cl)cc2C(=O)NCc2ccco2)cc1OC	-	-	?	-	16µM
Cc1ccc2oc(C(=O)NCc3ncc(C)[nH]3)c(C)c2c1	-	16µM	?	-	-
O=C(NC(=S)N1CCN(c2ccc([N+](=O)[O-])cc2)CC1)c1ccc(F)cc1	1.1µM	-	?	1µM	-
CCOC(=O)N1CCN(C(=O)CSC2=NS(=O)(=O)c3cc(F)ccc3N2)CC1	.	-	?	.	-
O=c1c2ccccc2nc2c3ccccc3c(NCCN3CCOCC3)nn12	12.6µM	.	.	20µM	-
O=C(NCc1cccnc1)C1CC(c2cccc(Br)c2)=NO1 (stereo unspecified)	-	?	5.8µM	-	-
Cc1ccc(NC(=O)Cn2c([N+](=O)[O-])cnc2C)cc1Cl	-	-	-	-	-
CC(OC(=O)c1ccc(C(C)(C)C)cc1)C(=O)NC1CCCCC1C (stereo unspecified)	-	-	-	14µM	-
CC1=CC(=O)C=C(C)C1=NOC(=O)c1cccc([N+](=O)[O-])c1	11µM	-	?	?	-
O=C(Cc1ccccc1[N+](=O)[O-])OCC(=O)c1c[nH]c2ccccc12	.	-	-	.	?
O=C(c1ccc(Cl)c(Cl)c1)N1CCC(=O)N(C(COCc2cccc(C(F)(F)F)c2)Cc2ccccc2)CC1 (stereo unspecified)	-	18µM	?	?	?
SMILES	RORg inh	SW480 rerep	MCF10A rereplic	Gal4-VP16 FLuc	ELG1 DNA repair
C=C(C)C(=O)Nc1cccc(C2=NOC3(C2)C[C@H](C(N)=O)N(C(=O)/C=C/C)C3)c1 (stereo partly specified)	-	-	-	-	-
CCc1ccc2oc(-c3cc(N)ccc3Cl)nc2c1	?	-[9.22 µM]	-	10µM	?
Cc1cc(C(=O)NC2CCCCCC2)c2ccccc2n1	.	-	-	.	-
CN(CC(=O)Nc1ccccc1C(F)(F)F)C(=O)CSCc1ccc(Cl)c(Cl)c1	.	-	-	.	-
CCCCCC/C(=N/O)c1ccccn1	5µM	?	?	16µM	-
CN(Cc1ccccc1)C(=O)COC(=O)c1cc([N+](=O)[O-])ccc1N1CCOCC1	.	-	-	.	-
COc1cc(OC)c(OC)cc1/C=C/c1cc(C(F)(F)F)[nH]c(=O)n1	-	18.4µM	23.1µM	-	-
CCOc1ccc(C(=O)NC(=S)Nc2cccnc2)cc1[N+](=O)[O-]	14.1µM	-	-	-	?
COC(=O)CC1C(=O)NCCN1C(=O)CSc1nc2ccccc2o1 (stereo unspecified)	-	-	-	-	-
CCOC(=O)COc1cccc2c(=O)n(CC(=O)NCc3ccc4c(c3)OCO4)ccc12	-	7.3µM	?	-	-
CCCC(=O)NC(c1ccco1)c1cc(Cl)c2cccnc2c1O (stereo unspecified)	3.98µM	?	?	3.55µM	?
N=c1oc2ccc3ccccc3c2cc1C(N)=S	6.3µM	?	12µM	?	-
OCCOc1cccc(CN2CCC(CO)(CCOc3ccccc3)CC2)c1	-	18µM	-	-	-
CCc1cccc(C)c1NC(=O)c1cc(=O)[nH]c2ccc(S(=O)(=O)N3CCOCC3)cc12	.	-	-	.	-
Cc1ccc(-c2cccc(NC(=O)C3C4C=CC(C4)C3C(=O)O)c2)o1 (stereo unspecified)	-	-	-	-	?
COc1ccc(/C=C/C(=O)NC(=S)NNC(=O)Cc2cccs2)cc1	11µM	-	?	?	?
CCCNC(=S)NCc1ccc(Cl)cc1	10µM	-	-	-	-
COc1cc(C2=NOC(C(=O)NCc3cccnc3)C2)cc(OC)c1OC (stereo unspecified)	-	?	-	-	?
CCOc1ccc(/C=N/NC(=O)c2ccoc2C)cc1OC	-	?	-	-	?
O=C(OCCN1C(=O)c2cccc3c(N4CCOCC4)ccc(c23)C1=O)c1ccc(Cl)cc1Cl	-	5.8µM	?	-	?
CCCOc1ccc(C(=O)Nc2cc(S(=O)(=O)N3CCOCC3)ccc2N2CCN(CC)CC2)cc1OC	.	-	-	.	.
COc1ccc(S(=O)(=O)Nc2ccccc2-c2nc3ccccc3[nH]c2=O)cc1	-	?	?	-	?
C[C@H](CO)N1C[C@H](C)[C@@H](CN(C)Cc2ccncc2)Oc2c(NS(=O)(=O)c3ccc(F)cc3)cccc2C1=O	.	-	-	.	-
O=C(CCC(=O)c1cccs1)c1cccs1	?	-	-	-	?
C/C(CC(=O)Nc1cc(C)ccn1)=N\NC(=O)c1cccc(C)c1O	11µM	12µM	?	5µM	?
C=CCSc1nc(N(CC)CC)c2sccc2n1	11µM	-	-	-	-
C/C(=N\NC(=O)c1cccc(S(=O)(=O)N2CCCC2)c1)c1cccs1	13µM	-	-	?	?
CCOC(=O)c1[nH]c2ccc(OC)cc2c1NC(=O)C(C)N1CCSCC1 (stereo unspecified)	-	.	.	-	?
Cc1cccc(C(=O)NC(C)C(c2cccs2)N2CCOCC2)c1 (stereo unspecified)	-	-	-	-	?
